Experimental data as given in the supplement of paper PMC6555819.

Tests used:
Test in all cases: PBM binding z-score (relative to random genomic background probes); higher = stronger binding; sequences stand for … in GC…GCGATTGACAGCGTAGAATGAAGG
[1] = test system: FXR:RXRa (NR concentration 270 nM, RXRa partner concentration 90 nM)
Procedure, shortened: (§1)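 Probes were double-stranded and carried 34-nt variable regions with direct-repeat seeds, single-nucleotide variants, half-site ablations and random human genomic background sequences, printed on custom Agilent 4×180K protein-binding microarrays. Arrays were incubated 1 h with ligand-free nuclear receptor dimers in PBS pH 7.4, 2% milk, 0.02% Triton X-100, 1 mM DTT, 0.2 mg/mL BSA and 0.4 mg/ml salmon testes DNA. Antibodies against each partner (one per run) detected binding, and scanned fluorescence was regression-normalized. Binding z-scores use the random background probes as reference.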

[2] = test system: LXRa:RXRa (NR concentration 270 nM, RXRa partner concentration 90 nM)
Procedure, shortened: as §1

[3] = test system: LXRa homodimer (NR concentration 270 nM)
Procedure, shortened: as §1

[4] = test system: LXRb:RXRa (NR concentration 270 nM, RXRa partner concentration 90 nM)
Procedure, shortened: as §1

[5] = test system: LXRb homodimer (NR concentration 270 nM)
Procedure, shortened: as §1

[6] = test system: PPARa:RXRa (NR concentration 270 nM, RXRa partner concentration 90 nM)
Procedure, shortened: as §1

[7] = test system: PPARg:RXRa (NR concentration 180 nM, RXRa partner concentration 90 nM)
Procedure, shortened: as §1

[8] = test system: PPARg:RXRa 270nM:90nM, anti-RXR (NR concentration 270 nM, RXRa partner concentration 90 nM)
Procedure, shortened: as §1

[9] = test system: PPARg:RXRa 30nM:10nM, anti-RXR (NR concentration 30 nM, RXRa partner concentration 10 nM)
Procedure, shortened: as §1

[10] = test system: PPARg:RXRa 90nM:30nM, anti-RXR (NR concentration 90 nM, RXRa partner concentration 30 nM)
Procedure, shortened: as §1

[11] = test system: PPARg:RXRa DBDmut IVT, anti-RXR (DBD mutation: RXRa K156A/R161A, NR concentration 270 nM, RXRa partner concentration 90 nM)
Procedure, shortened: as §1

[12] = test system: PPARg:RXRa IVT, anti-PPARg (NR concentration 270 nM, RXRa partner concentration 90 nM)
Procedure, shortened: as §1

[13] = test system: PPARg DBDmut:RXRa IVT, anti-PPARg (DBD mutation: PPARg1 K132A/R137A, NR concentration 270 nM, RXRa partner concentration 90 nM)
Procedure, shortened: as §1

[14] = test system: PPARg DBDmut IVT, anti-PPARg (DBD mutation: PPARg1 K132A/R137A, NR concentration 270 nM)
Procedure, shortened: as §1

[15] = test system: PPARg homodimer (NR concentration 180 nM)
Procedure, shortened: as §1

[16] = test system: PXR:RXRa (NR concentration 270 nM, RXRa partner concentration 90 nM)
Procedure, shortened: as §1

[17] = test system: PXR homodimer (NR concentration 270 nM)
Procedure, shortened: as §1

[18] = test system: RARa:RXR (NR concentration 270 nM, RXRa partner concentration 90 nM)
Procedure, shortened: as §1

[19] = test system: RARa homodimer (NR concentration 270 nM)
Procedure, shortened: as §1

[20] = test system: RARb:RXRa (NR concentration 270 nM, RXRa partner concentration 90 nM)
Procedure, shortened: as §1

Row | Sequence | PBM binding z-score [1] | PBM binding z-score [2] | PBM binding z-score [3] | PBM binding z-score [4] | PBM binding z-score [5] | PBM binding z-score [6] | PBM binding z-score [7] | PBM binding z-score [8] | PBM binding z-score [9] | PBM binding z-score [10] | PBM binding z-score [11] | PBM binding z-score [12] | PBM binding z-score [13] | PBM binding z-score [14] | PBM binding z-score [15] | PBM binding z-score [16] | PBM binding z-score [17] | PBM binding z-score [18] | PBM binding z-score [19] | PBM binding z-score [20]
1 | CCACACAGGTGAGAAGGTAACTCAGCCTCGATTA | 0.187 | 0.0665 | 0.368 | 0.214 | -0.197 | 0.855 | 0.76 | 0.577 | -0.223 | 0.451 | 1.42 | 0.872 | -0.137 | -0.56 | 1.35 | 0.0866 | 0.0622 | 0.524 | 0.47 | 0.709
2 | TAACCTAGGTCATGCGGGCCAGTATAGTGTCGGC | 4.19 | 4.46 | 1.83 | 2.55 | -0.0591 | 4.09 | 4.16 | 3.58 | 1.11 | 2.56 | 3.49 | 4.46 | 0.354 | 0.297 | 1.08 | 1.84 | -0.126 | 2.5 | 0.00748 | 3.89
3 | ATCGAAAGGTCGAGGCGAGTATAGAGAAAGGGAA | 3.71 | 3.01 | -0.542 | 2.24 | 0.308 | 4.47 | 2.71 | 2.86 | 0.749 | 1.52 | 0.108 | 1.14 | 0.481 | 0.208 | 0.98 | 2.11 | 0.0659 | 2.71 | 0.203 | 3.86
4 | AGGCAAAGTTCATCTAGGTAACGTAAGATATGCT | 6.62 | 5.97 | 4.54 | 3.71 | 1.35 | 4.88 | 5.55 | 5.87 | 2.83 | 4.72 | 1.08 | 3.73 | 1.34 | 0.748 | 3.08 | 5.33 | 6.34 | 3.96 | 1.67 | 4.72
5 | GCTAGTTGGTCAGTAAGAGGTCACACACCGGTCG | 2.76 | 3.64 | 4.57 | 3.51 | 0.636 | 3.99 | 1.86 | 2.95 | 1.14 | 2.34 | 0.963 | 2.75 | 0.167 | 0.349 | 2.96 | 4.78 | 1.57 | 5.53 | 2.06 | 3.73
6 | CCTACTGGGCCAAAAAAGTCATTGATGCCGATAA | -0.316 | -0.318 | -0.289 | -0.181 | -0.774 | 0.404 | 0.271 | 0.686 | -0.0301 | 0.41 | 3.32 | 2.23 | -0.158 | -0.274 | 0.205 | -0.303 | -0.213 | -0.0727 | -0.0226 | 0.134
7 | TATACAGGGTCAAAGGCCAGTGTACGAATGTCGA | 6.89 | 6.1 | 2.61 | 4.74 | 2.33 | 6.22 | 8.3 | 7.38 | 4.93 | 7.23 | 1.89 | 5.07 | 2.16 | 0.623 | 2.38 | 4.13 | 0.622 | 5.66 | 0.468 | 4.57
8 | ACTCGGAGGACTAAGGTCAGAGCTACGCCAGTGA | 1.93 | 1.78 | 0.464 | 1.49 | -0.00791 | 2.52 | 1.93 | 2.96 | 0.578 | 2.41 | -0.123 | 0.778 | -0.0206 | -0.832 | 1.27 | 1.8 | 0.241 | 2.92 | -0.326 | 2.88
9 | CGTCCAAGGTCAGGGAGGTCAGTGAATGCCGAGT | 6.32 | 5.28 | 2.42 | 4.43 | 0.00503 | 5.2 | 4.29 | 4.63 | 0.9 | 3.13 | 2.94 | 3.53 | -0.257 | -1.31 | 4.71 | 6.02 | 10.3 | 5.53 | 2.15 | 5.33
